# Hits are enriched below; roughly 5.4% of the tested compounds scored in any of these assays.
# LASV entry inh: blocks Lassa virus binding to or entry into cells | Lassa virus pseudotype entry inhibition, cell reporter | AID 540256 | Potency, µM (doses to about 37.9 µM), for inactives: at the highest dose activity change, negative = inhibition, actives largely listed as inhibitors | 300,000 compounds, 1.2% hits; calls by dose curve; tested in HEK293 cells; also: nearly all actives have a fitted effect of over 50% in size
# Vaccinia Venus: vaccinia inhibition (Venus reporter); Vaccinia virus Venus reporter expression, fluorescence; Potency, µM (series often up to 36.5 µM), for the others: top-dose activity change, negative = inhibition, hits mostly inhibitors; 330,000 compounds, 0.46% hits; AID 720580; calls by dose curve; tested in A549 cells; also: nearly all actives have a fitted effect of over 30% in size
# VACV mCherry inh: vaccinia inhibition (mCherry reporter) | Vaccinia virus mCherry reporter infection, fluorescence | Potency, µM (series often up to 36.5 µM), without a hit: at the top dose activity change, negative = inhibition, usual class: inhibitors | 310,000 compounds, 0.63% hits; calls by dose curve; tested in A549 cells; also: nearly all actives have a fitted effect of over 35% in size
# FMDV antiviral: antivirals against foot and mouth disease virus; FMDV antiviral cell-based qHTS; Potency, µM (doses to about 57.9 µM), inactives show top-dose activity change, negative = inhibition, actives largely listed as inhibitors; 410,000 compounds, 1.2% hits; AID 1159524; calls by dose curve; tested in HEK293T cells; also: read-out not given here; nearly all actives have a fitted effect of over 45% in size
# Marburg entry inh: inhibitors of Marburg virus binding or cell entry; Marburg virus pseudotyped entry inhibition, cell reporter; Potency, µM (doses to about 37.8 µM), inactives show top-dose activity change, negative = inhibition, usual class: inhibitors; 300,000 compounds, 1.8% hits; AID 540276; calls by dose curve; tested in HEK293 cells
# Sm TGR inh: blocks Schistosoma mansoni thioredoxin glutathione reductase; Q962Y6; purified TGR, DTNB reduction, TNB absorbance 405 nm; Potency, µM (titrated, usually from 114 µM), for the others: at the highest dose activity change, negative = inhibition, actives largely listed as inhibitors; 360,000 compounds, 3% hits; active = well fitted inhibition curve with a large enough effect; inconclusive = small, poorly fitted or top-dose-only effect; inactive = no such curve, though single readings can be large or run the other way; also: nearly all actives have a fitted effect of over 60% in size
#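 Kinetic colorimetric format: TGR-catalysed, NADPH-driven DTNB reduction monitored via TNB absorbance. Enzyme dispensed at 20 nM; compound exposure 15 min at room temperature before reaction start.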
# Numbers without * were called inactive; i = inactive; ? = inconclusive; / = no result shown; ! = not confirmed by another sample; [ ] = another dose, or the depositor's remark. % is scaled to controls: 0 for no effect and ±100 for the full control effect; potency is read from the fitted curve at half-maximal effect.
SMILES,LASV entry inh,Vaccinia Venus,VACV mCherry inh,FMDV antiviral,Marburg entry inh,Sm TGR inh
O=C1CC(C(=O)N2CCCC(c3nc(-c4ccncc4)ncc3-c3ccccc3)C2)C2(CCCCC2)O1 (stereo not drawn),/,0%,-14%,-4%,/,/
O=C(CCN1CCCCC1)c1ccc2c(c1)OCO2,-5%,-23%,-15%[1.46 µM],-5%,-10%,0.28µM*
O=C(C1CCN(Cc2ccccc2)CC1)N1CCN(C/C=C/c2ccccc2)CC1,?,-16%,-7%,?,14µM*,-15%
CCCCCc1cc(=O)oc2c(C(CCN3CCCC3)c3cc(OC)c(OC)c(OC)c3)c(OC)cc(OC)c12 (stereo not drawn),/,16µM*,14µM*,?,/,-2%
CC(C)(C)OC(=O)N1CCC[C@H]1c1nnc(SCc2ccccc2Cl)o1,?,?,/,-24%,-16%,0%
CC(C)[C@H]1C(C#N)=C(N)Oc2n[nH]c(C(C)(C)C)c21,/,/,/,/,-10%,/
CCOC(=O)c1ccc(CN(Cc2ccccc2C)S(=O)(=O)c2ccc(F)c(C)c2)cc1,-20%[46.1 µM],-11%,-5%,-8%,/,12%
O=C1C=CC(=O)N1c1ccc(O)cc1,/,/,/,-27%,/,0.89µM*
COc1ccc(/C=C/c2c(-c3ccc(OC)cc3)oc3ccc(-c4ccc(OC)cc4)cc23)cc1,/,-1%,-22%,-2%,/,-5%
COc1ccc(CN2C(=O)c3cccnc3C2Nc2ccc(OC)c(Cl)c2)cc1 (stereo not drawn),-7%,/,/,-2%,-22%,-15%
COc1ccccc1NS(=O)(=O)c1cccc(NC(=O)Nc2ccc(Cl)cc2)c1,6.3µM*,?,i,?,?,-1%
Cc1[nH]c2ccccc2c1C(c1ccccn1)N1CCCC1 (stereo not drawn),-1%,-8%,-9%,-8%,-15%[46.1 µM],?
Oc1ccc(/C=C/c2nc(-c3ccccc3O)n(-c3ccccc3)n2)cc1,12µM*,/,/,-1%,?,-17%
CCOc1ccc(-n2c(=O)[nH]cc(C(=O)N3CCc4ccccc43)c2=O)cc1,-16%,2.8µM*,?,-14%,4%[46.1 µM],-28%
CCOC(=O)c1c(C)c(-c2ccccc2)n(CC(=O)NC(CC)Cc2ccccc2)c1C (stereo not drawn),/,-2%,-4%,-19%,-30%[46.1 µM],6%
O=[N+]([O-])c1c(O)c(Cl)cc(Cl)c1Cl (tested in a mixture with another compound),-10%[46.1 µM],-9%,-20%,0%,?,/
Cc1cc(C)cc(N2CC(O)=C(c3nc4ccccc4c(=O)[nH]3)C2=N)c1,-17%,-26%,-10%,5%,?,6%
Cc1cc(C)c(S(=O)(=O)NCC23C=CC(O2)C2C(=O)N(c4ccccc4)C(=O)C23)c(C)c1 (stereo not drawn),?,/,/,40%,?,4.5µM*
CN(C)c1ccc(C=Nc2ccc(N(C)C)cc2)cc1,?,20%,/,27%,?,-22%
O=C1ON=C(c2ccccc2)/C1=C/c1ccc(-c2ccccc2[N+](=O)[O-])o1,?,-26%,-28%,28µM*,?,11µM*
Cc1ccccc1N(C)S(=O)(=O)c1nnc(NC(=O)c2ccco2)s1,?,4%,-5%,7%,/,25µM*!
CCCSc1nnc(N2C(=O)C(O)=C(C(=O)c3ccco3)C2c2ccccc2F)s1 (stereo not drawn),/,/,/,0%,/,7.1µM*
COc1ccccc1CN1CC(C(=O)NCCN(C)CCc2ccccc2)CCC1=O (stereo not drawn),5.6µM*,-7%,-7%,13%,?,-10%
c1ccc(COc2ccc(Oc3nc(N4CCCCC4)nc(N4CCOCC4)n3)nn2)cc1,5.8µM*,-10%,-20%,-20%,?,2%
COC(=O)C1=C(C(=O)OC)C(c2ccccc2O)c2sc(=O)[nH]c2S1 (stereo not drawn),-2%,16%,-11%,-14%,9%,40µM*
SMILES,LASV entry inh,Vaccinia Venus,VACV mCherry inh,FMDV antiviral,Marburg entry inh,Sm TGR inh
COC(=O)[C@@H]1CCCN1C(=O)c1c(OC)cc(=O)n2c1CCN(Cc1ccc(C)o1)CC2,/,-14%,-18%,0%,/,/
O=C(CCNS(=O)(=O)c1ccc(Br)cc1)NC1CCCCC1,29%[46.1 µM],-12%,-1%,13%,9%[46.1 µM],9%
Cn1c(=O)c2c(ncn2CC(=O)N/N=C/C=C/c2ccco2)n(C)c1=O,-17%,3%,i,-10%,-6%[14.2 µM],11µM*
COC(=O)C1CSc2[nH]c(=O)sc2C1c1ccc(OC)c(OC)c1 (stereo not drawn),2%,-7%,/,-3%,3%,7%
O=S(=O)(O)c1cc(O)c(N=Nc2ccc(O)cc2O)c2ccccc12,-1%[46.1 µM],i,351%,28µM*,-1%[46.1 µM],/
Cc1cc(CNC(=O)c2cnn(-c3nccc(-c4cc(C)sc4C)n3)c2C2CC2)on1,/,-3%,-3%,46%,/,/
Cc1nnc(SC2CC(=O)N(c3ccccc3)C2=O)s1 (stereo not drawn),0%,-14%,/,-10%,8%[46.1 µM],2.5µM*
CC(C)(C)n1nnnc1C(c1cccnc1)N(Cc1ccccc1)Cc1ccco1 (stereo not drawn),3%,-10%,i,-13%,-13%,-2%
CC(=O)Nc1ccc(S(=O)(=O)N(C)c2ccc(OCC(=O)Nc3ccccc3C(C)=O)cc2)cc1,-22%,-13%,-4%,?,?,2%
CC1CCCCC12NC(=O)N(CC(=O)NC(=O)Nc1ccc3c(c1)OCCO3)C2=O (stereo not drawn),?,?,/,18%,-3%,71µM*
CCOc1nc(SCCOc2ccc(C)cc2)nc(N(C)C)n1,-6%,-13%,-13%,0%,-3%,-3%
COc1ccc(CNC(=S)Nc2ccccc2Cl)cc1,/,/,/,3%,/,40µM*
COCC(=O)Nc1cc(C(=O)N2CCc3ccccc3C2)c2c(c1)nc(-c1ccncc1)n2C,/,-8%,-10%,-13%,/,/
Cc1ccc(N=C2NC(=O)/C(=C/c3cn(C)c4ccccc34)S2)cc1C,0.1µM*,175%,-12%,0%,?,-4%
COc1ccccc1CNC(=O)c1ccc(C)c(-n2cnc3cccnc32)c1,5%[46.1 µM],-6%,-13%,-1%,/,3%
Cc1ccccc1OCc1nnc(SCC(=O)Nc2ccc3nc(SCC(=O)NC(C)(C)C)sc3c2)n1C,?,?,/,35µM*,?,0%
COc1ccc(/C=C/C=C2C(=O)NC(=S)NC2=O)cc1,?,2%,-12%,40µM*,?,/
Cc1ncc2c(c1CNC(=O)c1ccc3c(c1)OCO3)CCN(C(=O)c1csc3c1CCCC3)C2,/,-6%,-15%,1%,/,/
CCCCn1c(SCC(=O)NCc2ccco2)nnc1-c1ccoc1C,-4%,5%,-14%,-15%,15%[46.1 µM],28µM*
O=C1C=C(c2c(O)ccc3ccccc23)c2ccccc2C1=O,6.3µM*,11µM*,10µM*,22µM*,?,/
CN(C)C1(CNC(=O)C2CCN(S(=O)(=O)c3cc(Cl)ccc3Cl)CC2)CCCCC1,?,-21%,-10%,-12%,?,25µM*
Clc1ccc2c(c1)CCc1cccnc1C2=C1CCNCC1,/,-19%,-16%,-10%,/,45µM*!
N=c1sccn1CC(=O)Nc1ccc(Cl)cc1[N+](=O)[O-],19%,-23%,?,-9%,15%[46.1 µM],40µM*
COC(=O)c1ccc(Nc2cc(C)nc3ccc(C)cc23)cc1,?,?,-14%,0%,13µM*,10%
Cc1ccc(NC(=O)Cn2nc(-c3ccncc3)ccc2=O)cc1Cl,17%[46.1 µM],-5%[7.34 µM],-9%[7.34 µM],-9%,/,?
O=C(NCCc1ccccc1)C(=O)NCC(c1ccco1)S(=O)(=O)c1cccs1 (stereo not drawn),-6%[46.1 µM],-19%,-10%,-18%,/,20µM*
